# Laboratory results published in PubChem BioAssay AID493169 (National Center for Advancing Translational Sciences (NCATS), 2011).
# Records with an inconclusive call do not appear. A number with no mark means an inactive call. The source made the active and inactive calls. The call rests on the fitted dose curve; in most records, active means well fitted inhibition curve with a large enough effect; inconclusive means small, poorly fitted or top-dose-only effect; inactive means flat fitted curve, though single readings scatter.
# Experiment: CHOP2 Reporter Counterscreen Assay for Inhibitors of Ubiquitin-specific Protease USP2a;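 further: activated enterokinase alone at 50 pM in a cell-free format rather than USP2a or CHOP2; nearly all actives have a fitted effect of over 55% in size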
# Settings: purified enterokinase, fluorogenic substrate, 485/531 nm; series mostly up to 38.3 µM; activity change, negative = inhibition: at the top concentration
# Summary of the method: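 Fluorescence (485/531 nm) read 10 min after adding 25nM reporter substrate to 50 pM activated EK preincubated 30 min RT with compound; Tris pH 8.0/CaCl2/CHAPS buffer. Data normalized to buffer-alone inhibition; concentration-response curves fitted.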
# On the % scale 0 is the no-effect control and ±100 the full control effect; potency means the concentration at half of the fitted maximal effect.
Compound,"activity change, negative = inhibition",Potency
COc1cc(C(O)P(=O)(OC(C)C)c2ccc(N(C)C)cc2)cc(OC)c1OC (stereo not given),4.7%,
O=C1c2ccccc2C(=O)N1CCC1=CCCCC1,-0.258%,
O=C1NCC(CN(c2ccccc2)c2ccccc2)O1 (stereo not given),0.268%,
COc1cccc(-c2csc3nnc(SCC(=O)NCc4cccs4)n23)c1,-1.81%,
CCn1c(COc2ccccc2)nnc1SCC(=O)CC(=O)Nc1ccccc1OC,-12.8%,
CCOC(=O)CCCNC(=O)COC(=O)c1cccc(C)c1O,5.39%,
CN(c1cccc(NC(=O)Nc2cccc(Cl)c2)c1)S(C)(=O)=O,-0.746%,
O=[N+]([O-])c1c(NCCO)cc(N2CCN(Cc3ccc4c(c3)OCO4)CC2)c2nonc12,-0.847%,
O=C(CCCN1C(=O)c2ccccc2C1=O)NC1=NCCS1,4.73%,
Cc1ccc(NC(=O)CSc2nnc(COc3ccc(C#N)cc3)n2-c2ccccc2)cc1C,-2.49%,
CCCCC(CC)CN=C(N)NC(N)=NCCCCCCN=C(N)NC(N)=NCC(CC)CCCC (stereo not given),,5.62 µM (active)
C#CCOCCOCCOCCNc1nc(N2CCN(C(=O)CCCCCCCCCCNC(=O)Cn3cc(CCCCCN)nn3)CC2)nc(N2CCN(C(=O)CCCCCCCCCCNC(=O)Cn3cc(CCCCCN)nn3)CC2)n1,,10 µM (active)
O=C(CSc1nc2ccccc2[nH]1)Nc1ccc2c(c1)OCCO2,-0.689%,
CC(C)CC(=O)NC(=S)Nc1nc(-c2ccc(Cl)cc2)cs1,2.17%,
COc1ccc(CCn2c(O)cc3nn(-c4nc5ccccc5s4)c(=O)c-3c2C)cc1,,11.2 µM (active)
COc1ccc(CNS(=O)(=O)c2ccc(S(=O)(=O)N3CCCCC3)cc2)cc1,5.66%,
CCOc1ccc(Cn2c(=O)sc3ccccc32)cc1OC,2.91%,
Cn1nnnc1Sc1ncnc2scc(-c3ccc4c(c3)OCO4)c12,-2.6%,
O=S(=O)(Nc1cccc(-c2cn3c(n2)SCC3)c1)c1ccc(F)cc1F,0.249%,
COC(=O)c1[nH]c2cc(OC)ccc2c1N,1.82%,

Compound,"activity change, negative = inhibition",Potency
CCN=C1SC(C(=O)Nc2cccc(OCC)c2)CC(=O)N1CC (stereo not given),0.255%,
O=C(CSc1ccc2nnc(-c3cccc(F)c3)n2n1)N1CCCc2ccccc21,-4.68%,
CNc1sc(C(=O)c2ccc(F)cc2)c(N)c1-c1nc2ccccc2s1,5.49%,
O/N=C/c1ccccc1OCc1ccccc1F,0.904%,
CC1CCCCN1CCNC(=O)c1cnn2ccccc12 (stereo not given),1.66%,
Cc1[nH]c2ccccc2c1C(c1ccccn1)c1c(C)[nH]c2ccccc12,-6.71%,
O=C(Nn1c(SCc2ccc([N+](=O)[O-])cc2)nc2ccccc2c1=O)c1ccc(F)cc1,-0.219%,
COC(=O)C1CCN(C(=O)COC(=O)CC(NC(N)=O)c2ccc(Cl)cc2)CC1 (stereo not given),2.03%,
CCOc1cc(N2CCOCC2)c(OCC)cc1NC(=O)Cc1cn2ccsc2n1,5.43%,
C#CCOCCOCCOCCNc1nc(N2CCN(C(=O)CCCCCCCCCCNC(=O)[C@@H](CCSC)n3cc(CCO)nn3)CC2)nc(N2CCN(C(=O)CCCCCCCCCCNC(=O)[C@H](CCCN=C(N)N)n3cc(C[C@@H](C)CC)nn3)CC2)n1,,2.51 µM (active)
COc1ccc(OC)c(NC(=O)CSc2nc(O)cc(=O)n2CC(C)C)c1,0.692%,
O=C(CCc1nc(-c2ccccc2F)no1)NC1CCCCCC1,1.18%,
COc1cccc(C(=O)NC(C)c2ccc(-c3ccccc3)cc2)c1OC (stereo not given),-5.34%,
O=C(C[n+]1ccc(-c2cc(C(=O)Nc3cccc(C(F)(F)F)c3)c3ccccc3n2)cc1)c1cccc([N+](=O)[O-])c1,-18%,
O=C(NNC(=O)c1cc2ccccc2cc1O)Nc1ccccc1F,0.199%,
Cc1csc(NC(=O)CCn2c(=O)sc3ccccc32)n1,2.39%,
CCCCCCCCCCOC(=O)Cn1c(COc2ccccc2)[n+](C)c2ccccc21,,11.2 µM (active)
O=C(O)c1cccc(-n2cccc2/C=C2/NC(=O)N(c3ccc(Cl)cc3)C2=O)c1,,2 µM (active)
CCc1sc(/C=C(/C#N)C(N)=S)cc1[N+](=O)[O-],-6.11%,
Cn1c(=O)[nH]c(=O)c2c1nc(NCc1ccccc1)n2CCCc1ccccc1,1.28%,
